Here are results for 40 molecules from PubChem BioAssay (Tox21).

Inconclusive results are not listed. Where a call stands in place of a potency, no number is given. Values without a mark were called inactive. Active and inactive are the calls of the source. Calls come from the whole dose curve.

The nature of the assay: qHTS assay to identify small molecule agonists of the AP-1 signaling pathway - cell viability counter screen (AID 1159525). Note: nearly all actives have a fitted effect of over 55% in size. To be noted: ME-180 (cervical carcinoma) AP-1-bla cells viability, ATP luminescence, 5 h; series mostly up to 76.8 µM. The source says:
National Center for Advancing Translational Sciences [NCATS]
NIH Chemical Genomics Center [NCGC]
U.S. Environmental Protection Agency [EPA]
National Institutes of Environmental Health Sciences [NIEHS]
National Toxicology Program [NTP]
U.S. Food and Drug Administration [FDA]
Activator protein-1 (AP-1), a transcription factor, plays an important role in tumor genesis by regulating genes involved in cell proliferation, differentiation, apoptosis, and angiogenesis. AP-1 activity is induced by a complex network of signaling pathways that involves extracellular signals, such as growth factors. The AP-1 protein complex formed from c-Fos and c-Jun binding to the AP-1 response element results in transcriptional activation of genes containing such elements within their promoter.
Low molecular weight molecules have been discovered and developed to modulate various components of these signaling pathways, for example, MAP kinase inhibitors. However, many points of pathway modulation remain untested due to the lack of chemical probes making this signaling locus of general interest.
Using a beta-lactamase reporter-gene under control of the AP-1 response element, a cell-based assay [CellSensor(TM) AP-1-bla ME-180 developed by Invitrogen Corp.] was used to measure EGF-induced signaling. The Tox21 10K library compounds were measured for their ability to positively modulate the action of EC50 EGF on reporter gene activity. Compounds were screened in a 15-pt titration series in 1536-well format. The cytotoxicity of the Tox21 compound library against this cell line was tested in parallel by measuring the intra cellular ATP content in the same wells.
Tox21 Assay Protocol Summary:
2500 cells/5uL in Opti-MEM medium containing 0.5% dialyzed FBS, 0.1 mM NEAA, 1 mM sodium pyruvate and 10 mM HEPES was dispensed into 1536-well black wall/clear bottom plates using a Multidrop dispenser and cells were cultured at 37 degrees Celsius overnight. Next day 23 nL of compounds dissolved in DMSO, positive controls or DMSO were delivered to each well using a pin tool. The plates were incubated at 37 degrees Celsius for 5 hours. 1 uL of LiveBLAzerTM B/G FRET substrate (Solution A+B+C+D) was added to each well using a Flying Reagent Dispenser. After incubated at room temperature for 2.5 hours the plates were measured on an EnVision plate reader at Excitation 405nm, Emission1=460nm and Emission 2=530nm. The %Activity was determined from the ratio of 460nm/530nm.
After the plates were read for Beta-Lactamase assay on Envision; 3 ul Cell Titer Glo (Promega) was added to measure the cytotoxicity and the plates were then incubated at RT in dark for 30 min. The luminescence was read on ViewLux (Perkin Elmer, Shelton, CT) using 6 sec exposure. ViewLux data was expressed as relative luminescence units.
For primary data analysis, raw plate reads for each titration point were first normalized relative to […] EGF control (100%) and DMSO only wells (basal, 0%).
For primary data analysis for viability assay, raw plate reads for each titration point were first normalized Tetra n-octyl ammonium bromide control (-100%) and DMSO (control, 100%).
On the technique in general: Quantitative high-throughput screening tests each substance at several concentrations.
Regarding `O=C(c1ccc(F)cc1)C1CCN(CCn2c(=S)[nH]c3ccccc3c2=O)CC1`, the Potency result is “inactive”.
On the same count and under the same terms, the result for `COC(C)OC` reads “inactive”; that for `OCCNCc1ccccc1`, “inactive”; that for `CC(C)CC(=O)C1C(=O)c2ccccc2C1=O`, “inactive”.
Turning to `O=[N+]([O-])c1ccc(NCCO)c(OCCO)c1`, the Potency result was “inactive”.
With `Cc1ccc(C(=O)Oc2ccc(C(O)CNC(C)(C)C)cc2OC(=O)c2ccc(C)cc2)cc1` (stereo not given), the Potency result is “inactive”.
On the same count and under the same terms, the result for `O=C1c2ccccc2S(=O)(=O)N1CCCCN1CCN(c2ncccn2)CC1` reads “inactive”; that for `COCCCN1CCC(NC(=O)c2cc(Cl)c(N)c3c2OCC3)CC1`, “inactive”.
The same measure, in the same setting: the same measure for `O=C(Nc1ccccc1)c1ccccc1O`: “inactive”.
Still for that read-out and setting: the result for `COc1ccc(-c2nc3ccc(C4=NNC(=O)CC4C)cc3[nH]2)cc1` (stereo not given) reads “inactive”.
Regarding `CN1CCC(N(Cc2cccs2)c2ccccc2)CC1`, the Potency result was “inactive”.
For `O=C1OC(CN2CCOCC2)CN1/N=C/c1ccc([N+](=O)[O-])o1` (stereo not given), the Potency entry was “inactive”.
On to `Cc1cc(C(=O)O)ccc1[N+](=O)[O-]`, for which the Potency entry is “inactive”.
On the same count and under the same terms, the result for `C=C(C)C(=O)OCC` reads “inactive”.
For `Nc1ncn([C@H]2C[C@H](O)[C@@H](CO)O2)c(=O)n1`, the Potency entry is “inactive”.
Still for that read-out and setting: the same measure for `CCN(CC)CCNc1ccc(CNC=O)c2sc3ccc(OC)cc3c(=O)c12`: “inactive”.
Take `CCOc1ccc(O)cc1`: the Potency entry is “inactive”.
With `C[N+](C)(C)CCOC(=O)CCC(=O)OCC[N+](C)(C)C`, the Potency result is “inactive”.
On the same count and under the same terms, the result for `Cc1oc(-c2ccccc2)nc1CCOc1cccc2c1ccn2CCC(=O)O` reads “inactive”.
The same measure, in the same setting: the same measure for `Cc1nn(C)c(Oc2ccccc2)c1/C=N/OCc1ccc(C(=O)OC(C)(C)C)cc1`: “inactive”.
Same read-out and setting: the result for `CCOC(=O)COC(=O)c1cc(Oc2ccc(C(F)(F)F)cc2Cl)ccc1[N+](=O)[O-]` reads “inactive”; that for `O=S(=O)(Oc1ccc(Cl)cc1)c1ccccc1`, “inactive”.
On to `Cc1ccc(N=Nc2c(O)c(C(=O)O)cc3ccccc23)c(S(=O)(=O)O)c1`, for which the Potency entry was “inactive”.
In the case of `O=C(Nc1ccc(S(=O)(=O)N2CCOCC2)cc1)c1cc(Cl)ccc1NS(=O)(=O)c1ccc(Cl)s1`, the Potency result is “inactive”.
On the same count and under the same terms, the result for `CCC(=O)O[C@]1(C(=O)CCl)[C@@H](C)C[C@H]2[C@@H]3CCC4=CC(=O)C=C[C@]4(C)[C@@]3(F)[C@@H](O)C[C@@]21C` reads “inactive”; that for `COS(=O)(=O)C(F)(F)F`, “inactive”; that for `Nc1ccc(N)c2c1C(=O)c1ccccc1C2=O`, “inactive”.
Same read-out and setting: the result for `CCC(C)O` (stereo not given) reads “inactive”; that for `CCCCCCCCCCCC(=O)OC[C@@H](O)[C@H]1OC[C@H](OCCO)[C@H]1OCCO`, “inactive”.
Turning to `C/C(=C(\CCOP(=O)(O)O)SC(=O)c1ccccc1)N(C=O)Cc1cnc(C)nc1N`, the viability change, negative = cytotoxic was -3.18% [at 6.97 µM].
For the molecule `CC(C)O.CC(C)O.CCOC(=O)/C=C(\C)O.CCOC(=O)/C=C(\C)O.[Ti]`, the Potency entry was “inactive”.
Same read-out and setting: the result for `CCN(CC)c1ccc2c(-c3ccccc3C(=O)O)c3ccc(=[N+](CC)CC)cc-3oc2c1` reads “inactive”.
On to `COC(=O)c1ccc(I)cc1S(=O)(=O)NC(=O)Nc1nc(C)nc(OC)n1`, for which the Potency entry was “inactive”.
`CCCCCCCCCCO[C@@H]1O[C@H](CO)[C@@H](O)[C@H](O)[C@H]1O`: the Potency result is “inactive”.
Regarding `CCOC(=O)C1=C[C@]2(CC)CCCN3CCc4c(n1c1ccccc41)[C@@H]32`, the Potency result is “inactive”.
The same measure, in the same setting: the same measure for `COCC(C)OC(C)=O` (stereo not given): “inactive”.
Regarding `C/C=C/C(=O)CC`, the viability change, negative = cytotoxic is -12.1% [at 15.8 µM].
In the case of `Brc1c2ccccc2c(Br)c2ccccc12`, the viability change, negative = cytotoxic was 0.0847% [at 6.97 µM].
For `COc1ccnc(CS(=O)c2nc3ccc(OC(F)F)cc3[nH]2)c1OC` (stereo not given), the Potency entry is “inactive”.
For `ClCCOCCOCCCl`, the Potency result was “inactive”.
